Laboratory results published in PubChem BioAssay (EPA / NIEHS).
Several values for one entry are separate records, joined by “and”; a condition that tells them apart may be missing. Identical values can stand only once. Activity calls are given as the source filed them. How the source made its calls: active means hit-call score of the fitted dose curve at least 0.9, where 1 is the maximum; inactive means score below 0.9.

read-out: Vascular cell adhesion molecule 1 (VCAM1), VCAM1 (gene 7412); assay: BSK_4H_VCAM1: BioMAP Diversity Plus: 4H Assay for Vascular cell adhesion molecule 1 (VCAM1) Biomarker Activity (AID 2283033); conditions: primary human endothelial cells (HUVEC); actives raise or lower the signal;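 on outcome: cell-surface VCAM-1 protein measured by ELISA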
Procedure, shortened: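 Endpoint derived from bidirectional fitting against DMSO controls of VCAM-1 ELISA signal in umbilical vein endothelial cells sampled at 24 h following treatment.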

Compound	outcome	AC50
O=P(O)(O)CCC(F)(F)C(F)(F)C(F)(F)C(F)(F)C(F)(F)C(F)(F)C(F)(F)C(F)(F)F	inactive	–
CCC(C)c1ccccc1O (stereo unspecified)	inactive	–
O=C(O)C(F)(F)OC(F)(F)C(F)(F)OC(F)(F)C(F)(F)OC(F)(F)C(F)(F)C(F)(F)C(F)(F)F	–	48.4 µM (active) and 50.2 µM (active)
CCCCCCCCCCCCCCC	inactive	–
O=C1NS(=O)(=O)c2ccccc21	inactive	–
C[C@]12CC[C@@H]3c4ccc(O)cc4CC[C@H]3[C@@H]1C[C@@H](O)[C@@H]2O	inactive	–
CCOC(=O)CN[C@@H](C(=O)N1CC[C@H]1C(=O)NCc1ccc(/C(N)=N/O)cc1)C1CCCCC1	inactive	–
CCCCC(CC)C(=O)OCCOCCOCCOCCOC(=O)C(CC)CCCC (stereo unspecified)	inactive	–
Clc1ccc(Nc2nnc(Cc3ccncc3)c3ccccc23)cc1	inactive	–
Cc1cccc2c1ccc1ccccc12	inactive	–
CC(C)(C)c1ccc(O)c(O)c1	–	17.1 µM (active)
CN(C)c1ccc(C(=C2C=CC(=[N+](C)C)C=C2)c2ccccc2)cc1	–	0.016 µM (active)
O=P(O)(O)CCC(F)(F)C(F)(F)C(F)(F)C(F)(F)C(F)(F)C(F)(F)F	inactive	–
O=S(=O)(O)C(F)(F)C(F)(F)C(F)(F)C(F)(F)C(F)(F)C(F)(F)C(F)(F)C(F)(F)C(F)(F)C(F)(F)F	inactive	–
O=C(NO)c1ccccc1	inactive	–
CC[N+](CC)(CC)Cc1ccccc1	inactive	–
O=C(c1ccccc1)c1ccccc1	inactive	–
OCC(F)(F)C(F)(F)C(F)(F)C(F)(F)C(F)(F)C(F)(F)C(F)(F)C(F)(F)C(F)(F)C(F)(F)C(F)(F)F	inactive	–

Compound	outcome	AC50
Cc1[nH]nc2c1N=C(c1ccccc1Cl)c1cc([N+](=O)[O-])ccc1N2	–	2.56 µM (active)
O=C(NCc1ncc(C(F)(F)F)cc1Cl)c1c(Cl)cccc1Cl	inactive	–
N=C(N)c1ccc(OCCCCCOc2ccc(C(=N)N)cc2)cc1	inactive	–
C=CC(C)(CCC=C(C)C)OC(C)=O (stereo unspecified)	–	30.5 µM (active)
CCCCCCCCCCCCCCCCCC[N+](C)(C)Cc1ccccc1	–	2.8 µM (active)
O=C(O)CCC(F)(F)C(F)(F)C(F)(F)C(F)(F)C(F)(F)C(F)(F)F	inactive	–
Oc1ccc(Cc2ccccc2O)cc1	inactive	–
CCCCC=O	inactive	–
CN(CCO)S(=O)(=O)C(F)(F)C(F)(F)C(F)(F)C(F)(F)C(F)(F)C(F)(F)C(F)(F)C(F)(F)F	inactive	–
COCN(COC)c1nc(N(COC)COC)nc(N(COC)COC)n1	inactive	–
O=C1c2ccc(O)c(O)c2C(=O)c2c(O)ccc(O)c21	inactive	–
OCCN1CN(CCO)CN(CCO)C1	–	29.8 µM (active)
CCCCc1oc2ccccc2c1C(=O)c1cc(I)c(OCCN(CC)CC)c(I)c1	–	19.6 µM (active)
O=C(O)CCC(F)(F)C(F)(F)C(F)(F)C(F)(F)C(F)(F)F	inactive	–
CN(Cc1cnc2nc(N)nc(N)c2n1)c1ccc(C(=O)N[C@@H](CCC(=O)O)C(=O)O)cc1	inactive	–
O=C(CC(=O)C(F)(F)C(F)(F)C(F)(F)F)c1cccs1	–	27.6 µM (active) and 31 µM (active)
CS(=O)(=O)c1ccc([C@@H](CC2CCCC2)C(=O)Nc2cnccn2)cc1Cl	inactive	–
CC1=NN(c2ccccc2)C(=O)C1	inactive	–
